# PubChem BioAssay (NCI)
# Where “and” joins values, the source holds several entries; their conditions need not be identical. Equal entries are not always repeated. Compounds without any hit were thinned out: in the full panel of roughly 79,000, 15% have a hit. Values without a mark were called inactive. Calls of active or inactive are those of the source. No stated cut-off is given here; in the data, active means growth inhibition above about 70%; inactive means the rest.
# Assay: NCI Yeast Anticancer Drug Screen. Data for the cln2 rad14 strain (AID 165);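 further: 0% = growth equal to vehicle treated cultures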
# Conditions: S. cerevisiae cln2 rad14 strain, active compounds read high; at 50.0 µM unless noted
# Method in brief: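 Growth inhibition, relative to vehicle-treated controls, is the read-out. The test organism is a yeast strain with defined genetic alterations, cln2 rad14.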
row,Structure (SMILES),growth inhibition
1,NCCCc1nonc1C(=O)O,-4.05%
2,COC1=NS(=O)(=O)C2CCCCCCC2O1 (stereo not drawn),-74.2%
3,CC1CN=C(N(C(=O)Nc2ccccc2)C2CCCCC2)S1 (stereo not drawn),5.35%
4,COc1ccc(-n2c(N)c(C#N)[nH]c2=O)cc1,-11.8%
5,NC(C=O)C(O)C(O)C(O)CO (stereo not drawn),-10.2%
6,Cc1cc(OC(=O)c2c(-c3c(Cl)cccc3Cl)noc2C)n(-c2ccc(NC(=O)c3c(-c4c(Cl)cccc4Cl)noc3C)cc2)n1,13%
7,CC(=O)Oc1ccc(N2CC=C(c3ccccc3)CC2)cc1,-8.35%
8,OC(c1ccc(OCc2ccccc2)cc1)c1ccccn1 (stereo not drawn),-16.4%
9,Cc1ccc(=O)[nH]n1,-8.35% and -28.9%
10,CC12CC(O)C3C(CCC4CC(O)CCC43C)C1CCC2C(=O)CO (stereo not drawn),13.2%
11,O=C(Nc1ccccc1)c1cc(S(=O)(=O)Nc2n[nH]c(=O)[nH]2)c(SSc2cc(Cl)c(C(=O)Nc3ccccc3)cc2S(=O)(=O)Nc2n[nH]c(=O)[nH]2)cc1Cl,-6.35%
12,C/C(N=NC(=S)N1CC2CCC(CC2)C1)=C1\C=CC=CN1O,69.5%
13,CCCOC(=O)C1C(=O)CC(c2ccccc2)C1c1ccccc1 (stereo not drawn),-4.15%
14,O=C(Cc1ccc([N+](=O)[O-])cc1)Nc1cccc(O)c1,-13.5%
15,C/C(=C\c1ccc(N(C)C)cc1)c1ccncc1,34.8%
16,Nc1nc2cc(F)ccc2o1,-20.1%
17,O=c1c2ccccc2c(=O)n2n1-c1cccc(c1)CSSCc1cccc-2c1,-3.45%
18,ON=C1CCC(c2ccccc2)CC1 (stereo not drawn),-24.2%
19,O=C1c2ccccc2S(=O)(=O)c2c1cccc2[N+](=O)[O-],5.3%
20,CN(C)c1ccccc1C(=O)N/N=C\c1ccc(-c2ccccc2)cc1,12.3%

row,Structure (SMILES),growth inhibition
1,CCN(CC)c1ccc(/C=N/Nc2cc(C)nc3ccc(C4CCCCC4)cc23)cc1,3.15%
2,c1ccc(-c2cnoc2-c2ccccc2)cc1,-19.8%
3,COc1ccc(N2C(N)=C(C#N)C(C#N)(C#N)C2c2cccc([N+](=O)[O-])c2)cc1 (stereo not drawn),0.25%
4,CCSc1[nH]c(Nc2nc(-c3ccccc3)n(-c3ccccc3)n2)c(C(N)=O)c1C(N)=O,-5.85%
5,C[N+]1(C2C=CCC(c3ccccc3)C2[N+](=O)[O-])CCCC1 (stereo not drawn),15.2%
6,C=C(C)C(C)/C(C)=N/NC(N)=O (stereo not drawn) (tested in a mixture with another compound),10.4%
7,Cc1nc2ccncc2[nH]1,0.05%
8,CCOC(=O)/C(Cc1ccc2ccccc2n1)=N/O,-16.8%
9,c1ccc(C2Cc3ccccc3C2c2ccccc2)cc1 (stereo not drawn),-17.8%
10,O=C1NC(=O)C(Cc2ccccc2)(c2cccnc2)N1 (stereo not drawn),-36.1%
11,C=C1C(=O)O[C@@H]2C[C@@H](C)[C@@H]3C=CC(=O)[C@@]3(C)[C@@H](OC(=O)CCCC(=O)O[C@H]3[C@@H]4C(=C)C(=O)O[C@@H]4C[C@@H](C)[C@@H]4C=CC(=O)[C@]43C)[C@H]12,31.1%
12,ClC1CCC[N-]C1.ClC1CCC[N-]C1.[Cl][Pt+2][Cl] (stereo not drawn),-28.6%
13,CCOC(=O)Cc1ccc2ccccc2c1,1.2%
14,CSc1ccc(Cl)cc1,16.9%
15,Cc1cc(Cl)ccc1N=C1NC(=O)C(CC(=O)Nc2ccc([N+](=O)[O-])cc2[N+](=O)[O-])S1 (stereo not drawn),-58.9%
16,OC1(C#CC#CC2(O)CCCCC2)CCCCC1,10.1%
17,CCCCS(=O)/C=C\S(=O)CCCC (stereo not drawn),-16.2%
18,CC1=NN(C(=O)Nc2ccc(Cl)cc2)C(=O)C2CCC(=O)N12 (stereo not drawn),2.7%
19,CC(=O)Nc1cc([N+](=O)[O-])cc([N+](=O)[O-])c1O,-24.8%

# Assay: NCI Yeast Anticancer Drug Screen. Data for the bub3 strain (AID 167)
# Conditions: S. cerevisiae bub3 mutant strain, active compounds read high; at 50.0 µM unless noted
# Method in brief: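 Readout: yeast growth inhibition, expressed relative to vehicle-only wells. The test organism is a mutant strain from a panel with lesions in DNA repair or checkpoint genes.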
row,Structure (SMILES),growth inhibition
1,NCCCc1nonc1C(=O)O,-7.3%
2,COC1=NS(=O)(=O)C2CCCCCCC2O1 (stereo not drawn),10.6%
3,CC1CN=C(N(C(=O)Nc2ccccc2)C2CCCCC2)S1 (stereo not drawn),-4.3%
4,COc1ccc(-n2c(N)c(C#N)[nH]c2=O)cc1,6.05%
5,NC(C=O)C(O)C(O)C(O)CO (stereo not drawn),-19.5%
6,Cc1cc(OC(=O)c2c(-c3c(Cl)cccc3Cl)noc2C)n(-c2ccc(NC(=O)c3c(-c4c(Cl)cccc4Cl)noc3C)cc2)n1,28.1%
7,CC(=O)Oc1ccc(N2CC=C(c3ccccc3)CC2)cc1,-9.45%
8,OC(c1ccc(OCc2ccccc2)cc1)c1ccccn1 (stereo not drawn),-5.7%
9,Cc1ccc(=O)[nH]n1,-16.1% and -27.5%
10,CC12CC(O)C3C(CCC4CC(O)CCC43C)C1CCC2C(=O)CO (stereo not drawn),12.1%
11,O=C(Nc1ccccc1)c1cc(S(=O)(=O)Nc2n[nH]c(=O)[nH]2)c(SSc2cc(Cl)c(C(=O)Nc3ccccc3)cc2S(=O)(=O)Nc2n[nH]c(=O)[nH]2)cc1Cl,-2.25%
12,C/C(N=NC(=S)N1CC2CCC(CC2)C1)=C1\C=CC=CN1O,78% (active)
13,CCCOC(=O)C1C(=O)CC(c2ccccc2)C1c1ccccc1 (stereo not drawn),1.25%
14,O=C(Cc1ccc([N+](=O)[O-])cc1)Nc1cccc(O)c1,47.4%
15,C/C(=C\c1ccc(N(C)C)cc1)c1ccncc1,86.7% (active)
16,Nc1nc2cc(F)ccc2o1,-21.6%
17,O=c1c2ccccc2c(=O)n2n1-c1cccc(c1)CSSCc1cccc-2c1,0.2%
18,ON=C1CCC(c2ccccc2)CC1 (stereo not drawn),2.85%
19,O=C1c2ccccc2S(=O)(=O)c2c1cccc2[N+](=O)[O-],-4.7%
20,CN(C)c1ccccc1C(=O)N/N=C\c1ccc(-c2ccccc2)cc1,0.35%

row,Structure (SMILES),growth inhibition
1,CCN(CC)c1ccc(/C=N/Nc2cc(C)nc3ccc(C4CCCCC4)cc23)cc1,-2.35%
2,c1ccc(-c2cnoc2-c2ccccc2)cc1,-18.7%
3,COc1ccc(N2C(N)=C(C#N)C(C#N)(C#N)C2c2cccc([N+](=O)[O-])c2)cc1 (stereo not drawn),-31.9%
4,CCSc1[nH]c(Nc2nc(-c3ccccc3)n(-c3ccccc3)n2)c(C(N)=O)c1C(N)=O,-9.75%
5,C[N+]1(C2C=CCC(c3ccccc3)C2[N+](=O)[O-])CCCC1 (stereo not drawn),-3.6%
6,C=C(C)C(C)/C(C)=N/NC(N)=O (stereo not drawn) (tested in a mixture with another compound),10.6%
7,Cc1nc2ccncc2[nH]1,-10.6%
8,CCOC(=O)/C(Cc1ccc2ccccc2n1)=N/O,13.7%
9,c1ccc(C2Cc3ccccc3C2c2ccccc2)cc1 (stereo not drawn),-7.6%
10,O=C1NC(=O)C(Cc2ccccc2)(c2cccnc2)N1 (stereo not drawn),-0.65%
11,C=C1C(=O)O[C@@H]2C[C@@H](C)[C@@H]3C=CC(=O)[C@@]3(C)[C@@H](OC(=O)CCCC(=O)O[C@H]3[C@@H]4C(=C)C(=O)O[C@@H]4C[C@@H](C)[C@@H]4C=CC(=O)[C@]43C)[C@H]12,58%
12,ClC1CCC[N-]C1.ClC1CCC[N-]C1.[Cl][Pt+2][Cl] (stereo not drawn),-3.6%
13,CCOC(=O)Cc1ccc2ccccc2c1,8.05%
14,CSc1ccc(Cl)cc1,-1.2%
15,Cc1cc(Cl)ccc1N=C1NC(=O)C(CC(=O)Nc2ccc([N+](=O)[O-])cc2[N+](=O)[O-])S1 (stereo not drawn),13%
16,OC1(C#CC#CC2(O)CCCCC2)CCCCC1,3.4%
17,CCCCS(=O)/C=C\S(=O)CCCC (stereo not drawn),8.55%
18,CC1=NN(C(=O)Nc2ccc(Cl)cc2)C(=O)C2CCC(=O)N12 (stereo not drawn),-0.45%
19,CC(=O)Nc1cc([N+](=O)[O-])cc([N+](=O)[O-])c1O,-10.8%
